The whole screen tested about 5,500 compounds, of which about 2,000 (36%) were called active. Another 18% or so got no clear call; they are omitted. Cut-off read from the data, not from the text of the source: active = normalized growth mostly below about 0.91 (no sharp cut-off); inconclusive = no clear call, values can overlap the other calls; inactive = mostly above about 0.92. This is one part of the list.
Experiment: chemical genetic growth profiling, strain panel (AID 1159580);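 note: tested at 20 µM; growth read once vehicle control cultures reached saturation at 30 °C; 1 = growth at the plate median or of vehicle wells; lower values mean less growth of the strain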
Details: S. cerevisiae deletion strains, growth OD

Measured: normalized growth

C#CCN(C)CCCOc1ccc(Cl)cc1Cl
inactive: locus YAL040C, strain CLN3, stronger effect = lower value 1.01 | locus YCL061C, strain MRC1 (second series), stronger effect = lower value 0.989 | locus YDR150W, strain NUM1, stronger effect = lower value 0.974 | locus YDR363W, strain ESC2, stronger effect = lower value 0.991 | locus YER002W, strain NOP16, stronger effect = lower value 0.993 | locus YMR263W, strain SAP30, stronger effect = lower value 1 | locus YMR307W, strain GAS1, stronger effect = lower value 0.989 | locus YNL175C, strain NOP13, stronger effect = lower value 1 | locus YNL197C, strain WHI3, stronger effect = lower value 1 | locus YNL224C, strain SQS1, stronger effect = lower value 1.01 | locus YNL322C, strain KRE1, stronger effect = lower value 0.993 | locus YOR083W, strain WHI5 (second series), stronger effect = lower value 0.896 | locus YPL055C, strain LGE1, stronger effect = lower value 0.961
